Records with an inconclusive call do not appear. The source made the active and inactive calls. Rule for the calls: active = hit-call score of the fitted dose curve at least 0.9, where 1 is the maximum; inconclusive = response in the unintended direction; inactive = score below 0.9.

In PubChem BioAssay (EPA / NIEHS) one finds outcome and AC50 data, which are given here for 22 compounds.

The experiment can be described thus: ACEA_ER_AUC_viability: ACEA Biosciences xCELLigence Real-Time Cell Analysis on Estrogen Receptor Agonism for Viability (AID 2283782).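 Note: continuous compound exposure with impedance area under curve over 80 h; hit means loss of impedance signal meaning reduced cell growth or viability.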 Summed up:
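T-47D human breast cells in phenol red-free RPMI1640 with 10% charcoal-stripped FBS were dosed with an 8-point 1:4 dilution series from 100 uM top final concentration, in duplicate. Impedance-based growth was followed for 80 h; AUC analysed versus DMSO.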
Take `C=CCc1ccc(OC)c(OC)c1`: the call was inactive.

Usually AC50 stands for the concentration at which the activity in the assay is half-maximal. Regarding `CCCCCCCCCCCCCCOS(=O)(=O)O`, the AC50 is 74.5 µM (active).

For the compound `CN(C)C(=O)NC1(c2ccccc2)CCN(CCC[C@]2(c3ccc(Cl)c(Cl)c3)CCCN(C(=O)c3ccccc3)C2)CC1`, the AC50 is 14.6 µM (active).

As for `C/C=C/c1ccc(OC)cc1`, the compound was classed as inactive.

Turning to `S=c1[nH]c2ccccc2s1`, the concentration at half-maximal activity (AC50) was 91.9 µM (active).

Regarding `OCC(CO)n1cnc(-c2ccc(F)cc2)c1-c1ccnc(Oc2ccccc2)n1`, the outcome was inactive.

For the compound `COc1ccc(C(=O)Nc2nc3ccccc3c(NCc3ccccc3)c2C#N)cc1`, the compound was called inactive.

Consider `NC1CCCCC1`, for which the result was inactive.

For the compound `O=C1c2c(O)cccc2Cc2cccc(O)c21`, the compound was classed as inactive.

Regarding `O=C(O)CC(O)(CC(=O)O)C(=O)O`, the call was inactive.

For `CC(=O)S[C@H](C(=O)N[C@H]1Cc2ccccc2[C@H]2CCC[C@@H](C(=O)O)N2C1=O)C(C)C`, the outcome was inactive.

Regarding `CC(N)=O`, the result was inactive.

Regarding `CCCCCCCC(=O)OC`, the compound was called inactive.

In the case of `C/C=C/C=C/C(=O)O`, the outcome was inactive.

Turning to `CN(C)C(=O)NC1(c2ccccc2)CCN(CC[C@@]2(c3ccc(F)c(F)c3)CN(C(=O)c3ccccc3)CCO2)CC1`, the half-maximal activity concentration (AC50) is 25.4 µM (active).

Turning to `O=C1NC(=O)C(c2ccccc2)(c2ccccc2)N1`, the outcome was inactive.

Consider `O=C(O)CN(CC(=O)O)CC(=O)O`, for which the compound was called inactive.

With `Oc1ccc(O)cc1`, the half-maximal activity concentration (AC50) was 11.3 µM (active).

In the case of `Cc1ccc(C(C)(C)C)c(O)c1`, the AC50 was 75.6 µM (active).

For `COC(=O)CCC(=O)OC`, the compound was called inactive.

Consider `CC(=O)OCC(COC(C)=O)OC(C)=O`, for which the outcome was inactive.

For `CCc1cc(C2=C(C(=O)O)N(c3ccccc3C(F)(F)F)S(=O)(=O)c3ccccc32)cc2c1OCO2`, the AC50 is 15.8 µM (active).
